According to PubChem BioAssay AID1851 (National Center for Advancing Translational Sciences (NCATS), 2009):
Several values for one entry are separate records, joined by “and”; a condition that tells them apart may be missing. Identical values can stand only once. About 4,000 (25%) of roughly 16,000 compounds were called active. Not shown: some 26% with an inconclusive outcome. Calls come from the whole dose curve; as a rule, active = well fitted curve in the direction sought with a large enough effect; inconclusive = small, poorly fitted or top-dose-only effect, or effect the other way; inactive = no such curve, though single readings can be large or run the other way. Only a sample is shown.

molecular target: Cytochrome P450 2C9 (Homo sapiens) (UniProt P11712); test: Cytochrome panel assay with activity outcomes; details: recombinant CYP, pro-luciferin dealkylation, luminescence, p450-cyp2c9; series mostly up to 57.1 µM; activity, negative = inhibition: at the top concentration
Sequence (P11712 whole entry, looked up): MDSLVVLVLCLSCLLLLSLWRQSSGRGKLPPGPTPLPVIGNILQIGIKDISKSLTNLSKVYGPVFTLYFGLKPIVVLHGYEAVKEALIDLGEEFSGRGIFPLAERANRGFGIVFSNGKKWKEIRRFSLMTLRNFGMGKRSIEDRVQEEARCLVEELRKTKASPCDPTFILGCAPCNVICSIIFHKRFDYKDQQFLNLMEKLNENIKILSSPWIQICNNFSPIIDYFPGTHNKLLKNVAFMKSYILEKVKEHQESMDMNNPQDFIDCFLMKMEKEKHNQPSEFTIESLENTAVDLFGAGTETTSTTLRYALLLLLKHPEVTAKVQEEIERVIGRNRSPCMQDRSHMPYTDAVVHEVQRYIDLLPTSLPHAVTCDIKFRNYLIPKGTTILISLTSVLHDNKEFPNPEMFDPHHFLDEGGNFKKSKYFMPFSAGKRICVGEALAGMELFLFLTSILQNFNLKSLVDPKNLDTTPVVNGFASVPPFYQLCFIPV
% is set by controls: 0 for no effect and ±100 for the full control effect.

AC50, active:
C/C(=N\N1CCN(C2c3ccccc3-c3ccccc32)CC1)c1cccnc1 0.562 µM
O=C(c1cccc(F)c1)N1CCC2(CCCN(c3ccc(-c4ccccc4)cc3)C2)CC1 15.8 µM
O=S(=O)(c1ccccc1)N1CCCC1c1nc2ccccc2s1 (centres undefined) 12.6 µM
COc1cccc(NC(=S)N(CCc2nc3cc(C)c(C)cc3[nH]2)Cc2cccnc2)c1 5.01 µM
CS(=O)(=O)Nc1cccc(-c2cncnc2NCc2cccs2)c1 0.126 µM
O=C(Nc1ccc(F)cc1)c1ccc(-n2ccnc2)nc1 0.178 µM
CON/C=C(\C=Nc1ccccc1)c1ncc(C(F)(F)F)cc1Cl 7.94 µM
CCCN1C(=O)C(Cc2nc3ccccc3c(=O)n2C)c2ccccc21 (centres undefined) 12.6 µM
CCOc1ccc(C2=Nn3c(nnc3-c3ccco3)SC2)cc1 2.24 µM
Cc1cc(C)cc(C(=O)N(NC(=O)Nc2ccc(Cl)cc2)C(C)(C)C)c1 5.01 µM
Cc1sc(=NC(=O)c2ccco2)n(C)c1-c1ccc(F)cc1 8.91 µM
O=C(c1cc(-c2ccncc2)nc2ccccc12)N1CCN(c2ccc(N3CCOCC3)nn2)CC1 1.26 µM
Cc1ccc(C(=O)Nc2ccc(Cc3ccncc3)cc2)cc1[N+](=O)[O-] 0.631 µM
CCC(=O)Nc1nonc1-c1nc2ccccc2n1N(C(=O)CC)C(=O)CC 10 µM
O=C(CCCn1c(=S)[nH]c2ccc(Br)cc2c1=O)N1CCN(c2ccccn2)CC1 3.16 µM
COc1ccccc1NC(=S)NNC(=O)c1c(Cl)c(C)nn1C 3.55 µM
COc1cc(C2C(C#N)=C(N)N(Nc3ccccc3)C3=C2C(=O)CC(C)(C)C3)ccc1OCc1cccc(F)c1 (centres undefined) 3.98 µM
Cc1ccc(C)n1N1C(=O)/C(=C\c2ccc(Cl)cc2)SC1=S 5.01 µM
COc1ccc(CCNC(=O)c2nnn(CC(=O)Nc3ccccc3C)c2N)cc1OC 15.8 µM
Oc1ccc(Cc2cc(Cl)cc(Cl)c2O)cc1Cl 0.2 µM
CCc1cc2c(NCc3ccco3)ncnc2s1 4.47 µM
CCc1nc(N2CCC3(CC2)OCCO3)c2nnn(Cc3ccccc3Cl)c2n1 11.2 µM
Cc1nc2c(C#N)c(C)[nH]n2c(=O)c1Cc1ccccc1 7.08 µM
CCOC(=O)C1CCCN(c2ncnc3c2cnn3-c2ccc(Cl)cc2)C1 (centres undefined) 7.08 µM
Cc1nc2c(ccc3nc(NC(=O)c4ccc5c(c4)OCCO5)sc32)s1 0.708 µM
COc1ccc(-c2nc3cnc(N4CCNCC4)nc3n(CCc3ccccc3)c2=O)cc1 3.98 µM
Cc1ccc(Cl)cc1N1CCN(S(=O)(=O)c2ccc3c(c2)OCCO3)CC1 2.82 µM
Fc1ccc(SCCc2ccncc2)cc1 2 µM
Cc1nc(SC(C(=O)c2ccccc2)c2ccccc2)n[nH]1 (centres undefined) 4.47 µM

AC50, inactive:
COc1ccc(C(=O)OC(C)CN2CCN(C)CC2)cc1OC (centres undefined)
CN(C)/C=C/C(=O)c1ccc(F)cc1

activity, negative = inhibition, inactive:
CN(C)CCn1c(C(=O)O)cc2ccccc21 -16.7%
CC(C)NC(=O)N1CCCC2(CCN(C(=O)c3cccn3C)CC2)C1 -10.5%
CCOC(=O)N/N=C1/C[C@@H](O)[C@@H](O)[C@@H]2[C@@H]3C(=O)N(C4CCCCC4)C(=O)[C@H]3CC[C@@H]12 -16.3% [at 11.4 µM]
C[C@@]12CCC(=O)C=C1CC[C@H]1[C@@H]2[C@@H](O)C[C@]2(C)[C@@H]1CC[C@@]2(O)C(=O)CO -3.75% [at 11.4 µM]
NCC(=O)Nc1ccccc1 17% [at 11.4 µM]
COc1ccccc1-c1ccc2ncnc(N3CCOCC3)c2c1 -16.7% [at 2.29 µM]
Nc1nc2c(c(=O)[nH]1)N[C@H](CCNc1ccc(C(=O)O)cc1)CN2 10.2% [at 11.4 µM]
CC[C@@H]1OC(=O)[C@H](C)[C@H](O[C@@H]2C[C@](C)(OC)[C@H](O)[C@H](C)O2)[C@H](C)[C@H](O[C@@H]2O[C@@H](C)C[C@@H](N(C)C)[C@@H]2O)[C@](C)(O)C[C@H](C)[C@@H]2N[C@H](COCCOC)O[C@H]([C@@H]2C)[C@]1(C)O 14.7% [at 25.6 µM]
CCOC(=O)N/N=C1/C[C@@H](O)[C@@H](O)[C@@H]2[C@@H]3C(=O)N(Cc4ccc5c(c4)OCO5)C(=O)[C@H]3CC[C@H]12 -5.83% [at 11.4 µM]
O=c1[nH]c(=O)c2nc3ccccc3nc2[nH]1 15.1%
N#Cc1cccc(-c2cc(NCc3cccs3)ncn2)c1 -9.65% [at 2.29 µM]
CS(=O)(=O)N1CCC[C@@]2(CCN(C(=O)Nc3cccc(F)c3)C2)C1 3.71%
c1ccc2c(-n3ccnc3)nc(-c3ccoc3)nc2c1 -6.66% [at 2.29 µM]
Cc1cc(-c2cccc([N+](=O)[O-])c2)nc2ccc3ccccc3c12 -22.9%
O=C(Cn1ccc2ccccc2c1=O)N1CCN(c2cccc(Cl)c2)CC1 17.4%
COc1ccc(O[C@H]2C=C[C@@H](c3ccccc3)O[C@H]2COC(=O)CC/C(C)=N/O[C@@H]2O[C@H](COC(C)=O)[C@H](OC(C)=O)[C@H](OC(C)=O)[C@H]2OC(C)=O)cc1 -25.6% [at 11.4 µM]
CC[N+](C)(CC)CCN1C(=O)c2ccccc2S1(=O)=O -0.798% [at 11.4 µM]
O=C(NCCc1ccccc1)C(=O)NCC1(c2ccccc2)CCCC1 -15.3%
CS(=O)(=O)Nc1cccc(-c2ccc3ncnc(NCCN4CCOCC4)c3c2)c1 19% [at 2.29 µM]
c1ccc2c(NC3CC3)nc(-c3ccoc3)nc2c1 -17.7% [at 2.29 µM]
C[C@@H](c1ccccc1)N1C(=O)[C@H]2[C@H]3[C@H](O)[C@H](O)C/C(=N/OCc4ccccc4)[C@H]3CC[C@@H]2C1=O -20.1% [at 11.4 µM]
OCCCNCc1ccccn1 9.34% [at 11.4 µM]
Cc1noc(C)c1-c1ccc2ncnc(N(C)Cc3ccco3)c2c1 -29% [at 2.29 µM]
CN1CCCN(C)C1c1cc([N+](=O)[O-])ccc1O -15.9% [at 11.4 µM]
COC(=O)[C@@H]1[C@@H]2C[C@H]3c4[nH]c5ccccc5c4CCN3C[C@@H]2CC[C@@H]1OS(=O)(=O)O 7.13% [at 11.4 µM]
C/C(CCN1CCc2nc(-c3ccccc3)c(-c3ccccc3)cc2C1)=N\O[C@@H](C)CN1CCCc2nc(C)c(C)cc21 -19.9% [at 11.4 µM]
CCOc1ccccc1NC(=O)C(=O)NCC1CCCN1CC (centres undefined) -1.86%
Nc1ccn([C@@H]2O[C@H](COC(=O)C34CC5CC(CC(C5)C3)C4)[C@@H](O)[C@@H]2O)c(=O)n1 -0.936% [at 11.4 µM]
Cc1cc2[nH]c(=O)c3ccccc3n2n1 -17.6%
COCC(=O)N1CCC2(CCCN(c3ccncc3)C2)CC1 -17.3%
O=[N+]([O-])c1cccc2c[nH]nc12 7.17%
N#C[C@H]1CN[C@H](N)N[C@@H]1N -4.64% [at 11.4 µM]
CN1CCN(CCCN2c3ccccc3Sc3ccc(S(=O)(=O)N(C)C)cc32)CC1 1.24% [at 25.6 µM]
c1ncc(-c2ccoc2)c(NC2CC2)n1 5.65% [at 2.29 µM]
Cc1cnc(CNc2ncnc3ccc(-c4ccc5c(c4)OCO5)cc23)cn1 -11.4% [at 2.29 µM]
Cc1ccc(C(=N)c2ccccc2Cc2cccc3ccccc23)c2ccccc12 5.86% [at 11.4 µM]
Cc1cccc(NC(=S)Nc2ccc(Br)cc2)c1 -14.1%
Cc1cccc(NC(=S)NNC(=O)CCn2cc(C)cn2)c1 -7.75%
CC(C)CO/N=C1/C[C@@H](O)[C@@H](O)[C@@H]2[C@@H]3C(=O)N(Cc4ccc5c(c4)OCO5)C(=O)[C@H]3CC[C@@H]12 -17.6% [at 11.4 µM]
CCNc1ncc2nc(-c3ccc(F)cc3)c(=O)n(-c3ccc(OC)cc3)c2n1 -4.2%
C[C@@H](c1ccccc1)N1C(=O)[C@@H]2[C@H]3C(=CC[C@H]2C1=O)C(=O)[C@H]1O[C@H]1[C@H]3O -6.91% [at 11.4 µM]
CCOCC(=O)Nc1cc(C(=O)Nc2cccc(C)c2C)ccc1Cl 9.34%
CCOC(=O)C1CCCN(C(=O)/C=C/c2cccc([N+](=O)[O-])c2)C1 (centres undefined) 6.66%
CO[C@H]1COC(=O)[C@@H](C)COC(=O)[C@@H](COCc2ccccc2)NC(=O)C/C=C\[C@H]1C 6.52% [at 11.4 µM]
N[C@@H](Cc1ccnnc1)C(=O)O -15.4% [at 11.4 µM]
COc1ccc2c(Cl)c(-c3nnco3)sc2c1 -29%
Cc1cccc(CNc2nc(-c3cccnc3)nc3ccccc23)c1 -13% [at 2.29 µM]
CN=C(NC#N)Nc1ccc(C2=NNC(=O)C[C@@H]2C)cc1 -11.9%
C[C@H]1CN(CCO)CCN1c1ccccc1 -1.76% [at 11.4 µM]
Cc1noc(C)c1-c1nccc(N(C)C)n1 -8.59% [at 2.29 µM]
CC(C)(C)c1ccccc1OCCN1CCCC1 8.57%
CNC(C)c1cc(OC)ccc1OC (centres undefined) -8.77%
CCCCCCCCCCCCCCC[C@H](O)[C@H](N)CO -10.3%
CO[C@H]1COC(=O)C/C=C\[C@@H](C)COC(=O)[C@@H](CCSC)NC(=O)C/C=C\[C@@H]1C -2.93% [at 11.4 µM] and 12.5% [at 11.4 µM]
O=c1[nH]c(=O)n([C@@H]2C[C@H](O)[C@H](CO)O2)cc1I -5.5% [at 25.6 µM]
Cc1cc(C2CCCCC2)n(O)c(=O)c1 -14.9% [at 25.6 µM]
COc1ccccc1CNc1cc(-c2c(C)noc2C)ncn1 -2.44% [at 2.29 µM]
O=C(CSc1nnc(-c2ccco2)n1-c1ccccc1)NCc1ccco1 -27%
